Several values for one entry are separate records, joined by “and”; a condition that tells them apart may be missing. Identical values can stand only once. Compounds without any hit were thinned out: in the full panel of roughly 79,000, 15% have a hit. Activity calls are given as the source filed them. Rule as the data show it: active = growth inhibition above about 70%; inactive = the rest.
Key:
[1] = NCI Yeast Anticancer Drug Screen. Data for the rad50 strain (AID 155);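 also: 0% = growth of vehicle-only cultures of the same strain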; conditions: S. cerevisiae rad50 strain growth inhibition, stronger effect = higher value; at 50.0 µM unless noted
Procedure, shortened: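 Vehicle-treated cultures provide the reference for the growth inhibition reported for compound-exposed, repair-deficient yeast.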

[2] = NCI Yeast Anticancer Drug Screen. Data for the mec2-1 strain (AID 157); conditions: S. cerevisiae mec2-1 strain, stronger effect = higher value; at 50.0 µM unless noted
Procedure, shortened: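 Strain: mec2-1 (DNA repair/cell cycle alteration). Compound exposure, then growth measured; inhibition expressed relative to vehicle.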

[3] = NCI Yeast Anticancer Drug Screen. Data for the sgs1 mgt1 strain (AID 161);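 also: 0% = growth of cultures given vehicle only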; conditions: S. cerevisiae sgs1 mgt1 strain, stronger effect = higher value; at 50.0 µM unless noted
Procedure, shortened: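 Read-out: growth inhibition vs vehicle controls. Cells: mutant yeast strain deficient in DNA damage repair.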

[4] = NCI Yeast Anticancer Drug Screen. Data for the cln2 rad14 strain (AID 165);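 also: 0% = growth equal to vehicle treated cultures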; conditions: S. cerevisiae cln2 rad14 strain, stronger effect = higher value; at 50.0 µM unless noted
Procedure, shortened: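 Compounds are applied to the cln2 rad14 yeast strain, and growth is then compared with that of vehicle-treated cultures to give inhibition.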

[5] = NCI Yeast Anticancer Drug Screen. Data for the bub3 strain (AID 167); conditions: S. cerevisiae bub3 mutant strain, stronger effect = higher value; at 50.0 µM unless noted
Procedure, shortened: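 Mutant yeast screening strain plus compound; vehicle-treated cultures serve as the 0% inhibition reference.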

[6] = NCI Yeast Anticancer Drug Screen. Data for the mlh1 rad18 strain (AID 175); conditions: S. cerevisiae mlh1 rad18 strain growth inhibition, stronger effect = higher value; at 50.0 µM unless noted
Procedure, shortened: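 Read-out is yeast growth inhibition, calculated against vehicle-only controls. The compound was applied to a strain engineered with DNA damage repair alterations.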

Measured: growth inhibition

O=C(O)CNC(=S)SCC(=O)O
inactive: [1] -2.4% | [2] -6.55% | [3] -23.1% | [4] -32.4% | [5] 5.2% | [6] -19.6%

CCOC(=O)C(NC(=O)CC)(Nc1ccc(S(=O)(=O)Nc2nc(C)cc(C)n2)cc1)C(F)(F)F (configuration not stated)
inactive: [1] -5.6% | [2] -3.4% | [3] 8.55% | [4] 21.6% | [5] 2.5% | [6] 7.65%

Cn1ncc2c(NC(C)(C)CC(C)(C)C)ncnc21
inactive: [1] 21.1% | [2] 7.95% | [3] 1.05% | [4] 1.55% | [5] 45.4% | [6] 16.8%

CSCCSC
inactive: [1] 10.2% | [2] 4.6% | [3] -0.1% | [4] 13.4% | [5] 3.4% | [6] 3.65%

CCOC(=O)C1(C#N)C(C#N)(C#N)C1(CC)CC (configuration not stated)
inactive: [1] -11.2% | [2] 19.6% | [3] -1.55% | [4] 10.3% | [5] -6.4% | [6] -20.8%

OCC1=CC(O)C2C=COC(OC3OC(CO)C(O)C(O)C3O)C12 (configuration not stated)
inactive: [1] -15.9% | [2] -24.6% | [3] -19.1% | [4] -6.45% | [5] -32% | [6] -31.1%

CCCCCCCCC(=O)Nc1cccc(O)c1
inactive: [1] -6.7% | [2] -12.4% | [3] -8.45% | [4] -48.6% | [5] -26.4% | [6] -13.8%

CC(CN(CP(=O)([O-])[O-])CP(=O)([O-])[O-])N(CP(=O)([O-])[O-])CP(=O)([O-])[O-].N.N.[Pt+2] (configuration not stated)
inactive: [1] -18.6% | [2] -20.5% | [3] -18.9% | [4] 23.6% | [5] 9.9% | [6] -10.8%

CCOc1ccccc1N=C(NC(=O)CC)SC
inactive: [1] 39% | [2] 26.8% | [3] -7.15% | [4] 12.1% | [5] 32.3% | [6] 52%

Clc1cccc(/C=N\N=C\c2cccc(Cl)c2)c1
inactive: [1] -4.6% | [2] -7.75% | [3] 6.3% | [4] -8.75% | [5] -1.95% | [6] 5.45%

CCc1ccc(NC(=O)c2ccc(Cl)cc2Cl)cc1
inactive: [1] 4.9% | [2] 34.5% | [3] 7.7% | [4] 2.95% | [5] 11.8% | [6] 0.95%

CCN(CC)Cc1c(/C=C\c2cc(OC)c(OC)c(OC)c2)ccc(OC)c1O
inactive: [1] -7.05% | [2] 4.4% | [3] 14.1% | [4] 9.55% | [5] 15.3% | [6] -64%

BrC1CC2CCC1CC2 (configuration not stated)
inactive: [1] -14.7% | [2] -6.45% | [3] -7.2% | [4] -6.8% | [5] -7.05% | [6] 16.6%

O=C(CC1SC(=Nc2ccccc2Cl)NC1=O)Nc1ccc(Cl)cc1Cl (configuration not stated)
inactive: [1] -9.8% | [2] -14.8% | [3] -15.9% | [4] 17.7% | [5] -6.55% | [6] 9.7%

Cc1cc(=O)[nH]c(N/N=C/C=C/c2ccccc2)n1
inactive: [1] -35.4% | [2] -25.7% | [3] -17.1% | [4] -15.8% | [5] -15.8% | [6] -25.9%

O=[N+]([O-])c1ccc2c(c1)S(=O)c1ccccc1-2 (configuration not stated)
inactive: [1] -18.1% | [2] -3.65% | [3] -12.4% | [4] 1% | [5] -37.8% | [6] -4.8%

CCOc1ccc(/C=C/C(=O)c2sc(NNC(C)=O)nc2C)cc1
inactive: [1] 20.1% | [2] 25.1% | [3] -11.6% | [4] 12.7% | [5] 25.9% | [6] 22.4%

Cc1ccc(S(=O)(=O)OCCOCCOS(=O)(=O)c2ccc(C)cc2)cc1
inactive: [1] 30.8% | [2] -0.4% | [3] 2.25% | [4] 4% | [5] 18.9% | [6] 17.8%

CCn1c2ccccc2c2cc(N=Nc3ccc4c(c3)c3ccccc3n4CC)ccc21
inactive: [1] 44.5% | [2] 14.7% | [3] 19.9% | [4] 41.2% | [5] 45.2% | [6] 35.5%

O=S(=O)(O)C(I)S(=O)(=O)O
inactive: [1] -19.1% | [2] -2.65% | [3] -19.4% | [4] -18.2% | [5] -10.8% | [6] -20%

C/C(=C/CC1=C(O)c2ccccc2C(=O)C1=O)CO
inactive: [1] 23% | [2] 32.9% | [3] 51.7% | [4] 32.8% | [5] 26% | [6] 33.8%

CC(=O)c1cc(Cc2cc(C)cc(C)c2O)c(O)c(Cc2cc(C)cc(C)c2O)c1
inactive: [1] 18.9% | [2] 11.6% | [3] 28.9% | [4] 33.7% | [5] 17.4% | [6] 4.05%

CCC1CC(C)=CCN1S(=O)(=O)c1ccc(C)cc1 (configuration not stated)
inactive: [1] -12.6% | [2] -2.3% | [3] 4.4% | [4] 18.6% | [5] 12.2% | [6] 2.35%

CN(C)C1=C(Cl)C(=O)C(=O)c2cccnc21
inactive: [1] 32.3% | [2] -2.9% | [3] 21.4% | [4] 5.2% | [5] -16.4% | [6] 38.4%

C=CCOC(=O)CCCC1=NC2=CC=CC3=NC(C)=NC(=N1)N23
inactive: [1] -1.1% | [2] 2.35% | [3] 1.45% | [4] 12.2% | [5] -17.3% | [6] 1.2%

CCCCC(O)CCC (configuration not stated)
inactive: [1] -30.4% | [2] -52.4% | [3] -24.8% | [4] 4.85% | [5] -48.7% | [6] -33.5%

c1ccc2c(c1)C(=NCCCN1CCCCCCC1)c1cccn1-2
inactive: [1] 23.5% | [2] 9.95% | [3] 29.1% | [4] -2.7% | [5] 23.1% | [6] 25.4%

CC(=O)Nc1cc(S(=O)(=O)O)cc2cc(S(=O)(=O)O)cc(O)c12
inactive: [1] -20.9% | [2] -13.3% | [3] -0.05% | [4] 21.8% | [5] 15.6% | [6] -8.2%

CC(C)N(CCO)CC(O)Cn1cnc2ncnc(N)c21 (configuration not stated)
inactive: [1] 2.15% | [2] -10.8% | [3] -24.9% | [4] 6.7% | [5] -28.4% | [6] 4.45%

COc1c(OC2OC(CO)C(O)C(O)C2O)cc2c(c1OC)-c1ccc(OC)c(=O)cc1[C@@H](NC(C)=O)CC2 (some centres not stated)
inactive: [1] -4.2% | [2] 9.6% | [3] 3.8% | [4] 3.65% | [5] -0.1% | [6] 8.05%

C#CCOC(=O)c1ccccc1
inactive: [1] 1.15% | [2] -5.15% | [3] 0.6% | [4] -24.2% | [5] 3.5% | [6] 0%

Cc1ncc(CO)c(CO)c1O
inactive: [1] 3.05% and -8.25% | [2] -2.95% and -14% | [3] -4.2% | [4] 2.4% | [5] 7% | [6] 45.8% and -5.65%

CCCOC(=O)c1ccc(O)cc1.[Cu+2]
inactive: [1] 5% | [2] -13.3% | [3] -14% | [4] -34.4% | [5] -3.05% | [6] 12.7%

CN1CCN(C2c3ccccc3OC(C)(C)C2O)CC1 (configuration not stated)
inactive: [1] -23.9% | [2] -14% | [3] -14.8% | [4] -25.8% | [5] -15.7% | [6] 8.8%

COc1ccccc1-n1c(=O)c(N=Nc2ccc(Br)cc2)c(O)n(-c2ccccc2C)c1=S
inactive: [1] 49.1% | [2] 0.85% | [3] 44.7% | [4] -11.1% | [5] -2.45% | [6] 17.6%

C/C(=N/NC(N)=S)c1ccc([N+](=O)[O-])cc1
active: [1] 75.7%
inactive: [2] -8.8% | [3] -8.6% | [4] -64.7% | [5] -12.4% | [6] -2.3%

Cc1ccc(O)c(C=NCCN=Cc2cc(C)ccc2O)c1.[Cu+2]
inactive: [1] 1.9% | [2] 5.25% | [3] 6.15% | [4] 8.45% | [5] -20.6% | [6] 13.3%
